B2AR ag – activates human beta-2 adrenergic receptor causing internalization; P07550; Am2.2-beta2AR cells, FAP receptor internalization, flow cytometry; response, % (no concentration beside the values); 340,000 tested, 0.43% active; AID 504454;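 active = response above a set limit, near 3 SD of response in nonfluorescent compounds, cut at about 42% in these data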
Target sequence (P07550 whole entry, looked up): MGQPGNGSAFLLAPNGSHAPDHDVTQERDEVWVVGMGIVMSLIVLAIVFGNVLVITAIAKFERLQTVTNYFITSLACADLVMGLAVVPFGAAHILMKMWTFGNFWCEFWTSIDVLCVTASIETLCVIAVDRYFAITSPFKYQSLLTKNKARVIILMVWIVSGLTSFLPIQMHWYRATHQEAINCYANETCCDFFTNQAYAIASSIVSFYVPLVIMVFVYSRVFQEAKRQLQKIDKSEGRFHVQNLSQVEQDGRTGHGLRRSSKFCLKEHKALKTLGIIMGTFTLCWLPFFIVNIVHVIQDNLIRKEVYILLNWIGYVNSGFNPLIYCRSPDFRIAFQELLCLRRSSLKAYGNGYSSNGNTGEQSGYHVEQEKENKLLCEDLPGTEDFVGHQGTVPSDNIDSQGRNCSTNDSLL
KKLEB tox – CF airway cell cytotoxicity counter-screen. activity change (cytotoxicity), % at 5 µM. AID 602141. 360,000 tested, 0.36% active. KKLEB CF airway cells viability, ATPlite luminescence, overnight; stronger effect = lower value; cells stimulated with P. aeruginosa culture filtrate;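 active = corrected activity change at or below -50% at 5 µM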
TRPM1 prom inh – inhibitors of MITF-driven TRPM1 promoter in melanoma cells; SK-MEL-5 TRPM1 promoter luciferase, 24 h; inhibition, % at 12.5 µM; 330,000 tested, 0.83% active; AID 488899;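 active = mean inhibition across replicates of 60% or more, whatever share of single replicates reaches that level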
HIF-2a block – inhibitors of HIF-2a; inhibition, % at 18.8 µM; 360,000 tested, 0.72% active; AID 624352; 786-0 RCC cells HIF-2a reporter, luciferase luminescence, overnight;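 active = inhibition of the luminescence signal of 40% or more relative to plate controls, in a single-dose primary screen at 18.75 µM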
Peg3 prom inh-1 – reduces Peg3 promoter-driven luciferase expression in HeLa; AID 588405; HeLa PEG-Prom luciferase reporter, luminescence, overnight; 360,000 tested, 1.7% active; inhibition, % at 20 µM;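 active = inhibition of at least 50% at 20 µM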
CF NFkB block – inhibitors of cystic fibrosis induced NF-kB | inhibition, % at 5 µM | 360,000 tested, 0.86% active | KKLEB NF-kB-GFP reporter, PAF-induced, GFP fluorescence overnight;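 active = at least 50% inhibition at 5 µM, scaled per plate between neutral and stimulator controls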;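 also: PAF is a Pseudomonas aeruginosa culture filtrate used as stimulus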
Peg3 prom inh-2 – Peg3 promoter inhibition confirmation. shares compounds with Peg3 prom inh-1. HeLa PEG-Prom luciferase reporter, luminescence, overnight. inhibition, % at 20 µM. 1,300 tested, 84% active;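 active = at 20 µM dose, 40% or more inhibition averaged across four replicates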
A number is an active result; 0 = inactive; - = not tested or not shown. An excerpt weighted towards active compounds, which were near 2.8% of everything screened.

SMILES | B2AR ag | KKLEB tox | TRPM1 prom inh | HIF-2a block | Peg3 prom inh-1 | CF NFkB block | Peg3 prom inh-2
Cc1cc(-n2c(SCC(=O)Nc3ccc(Br)cc3)nc3n[nH]c(C)c3c2=N)ccc1Cl | 0 | 0 | 0 | 0 | 84.7 | 0 | 0
COc1ccc(C(=O)c2sc(Nc3cccc(OC)c3)c(C(=O)Nc3cccc(C)c3C)c2N)cc1 | 0 | 0 | 0 | 0 | 97.2 | 0 | 0
N=c1c2c(-c3ccccc3)c(-c3ccccc3)n(Cc3ccccc3)c2ncn1CCO | 0 | 0 | 0 | 0 | 98 | 0 | 96
COc1ccc(C(=O)Nc2ccccc2C(=O)NCc2cccnc2)cc1OC | 0 | 0 | 0 | 0 | 0 | 0 | -
CC(=O)OCCNc1cc(SCc2ccco2)c2nonc2c1[N+](=O)[O-] | 0 | 0 | 0 | 0 | 52 | 0 | 69
COC1=C(Nc2ccc(OC)cc2)C(=O)c2ccccc2C1=O | 0 | 0 | 0 | 0 | 0 | 0 | -
C(=Cc1c[nH]c2ccccc12)c1ccc2ccccc2n1 | 0 | 0 | 0 | 0 | 72 | 0 | 0
CC(C)COc1ccc(C(=O)Nc2ccc(NC(=O)c3ccco3)cc2)cc1 | 0 | 0 | 0 | 0 | 77 | 0 | 0
COc1ccc(-n2nc(C(=O)Nc3ccc(OC)c(OC)c3)c3c4ccccc4n(C)c3c2=O)cc1 | 0 | -59.7 | 0 | 0 | 61.6 | 64.3 | 0
CCC(=C(c1ccc(OC)cc1)c1ccc(OC)cc1)c1cn(CC(O)CN2CCN(C)CC2)c2ccccc12 (stereo not drawn) | 0 | 0 | 86 | 0 | 105 | 0 | 101
CCCC(=O)NC(c1ccc(C(C)C)cc1)c1ccc2cccnc2c1O (stereo not drawn) | 0 | 0 | 0 | 0 | 67 | 0 | 70
CN1CCC(N(C)S(=O)(=O)c2ccc(NC(=O)COc3ccc(Br)cc3Cl)cc2)CC1 | 0 | 0 | 0 | 0 | 70.8 | 0 | 70.6
c1ccc(CCNc2cc(-c3ccc4ccccc4c3)nc3ccnn23)nc1 | - | 0 | - | 0 | 0 | 0 | -
O=S(=O)(O)c1cccc2c(N=Nc3ccc(O)c4ncccc34)cccc12 | 0 | 0 | 0 | 0 | 0 | 0 | -
COC(=O)c1cccc(Nc2nc(-c3cccnc3)nc3ccccc23)c1 | 0 | 0 | 0 | 0 | 0 | 0 | -
COc1ccccc1N1CCN(CC(=O)Nc2cc(F)ccc2C)CC1 | 0 | 0 | 0 | 0 | 0 | 0 | -
Oc1ccc(/C=N/Nc2ccnc3cc(Cl)ccc23)c(O)c1 | 0 | 0 | 0 | 0 | 0 | 0 | -
C[C@@H]1[C@H]2[C@@H]3CC[C@@H](C3)[C@H]2CN[C@H]1c1cn(Cc2ccccc2)c2ccccc12 | 0 | 0 | 0 | 0 | 71 | 0 | 54
CCOC(=O)N1CCC(N2C(=O)c3ccccc3C2Nc2ccc3c(C)cc(=O)oc3c2)CC1 (stereo not drawn) | 0 | 0 | 0 | 0 | 0 | 0 | -
O=C(Nc1ccccc1N1CCOCC1)c1cc(-c2ccncc2)nc2ccccc12 | 0 | 0 | 0 | 0 | 63 | 0 | 57
Cc1ccc(C(=O)N/N=C/c2ccc([N+](=O)[O-])s2)cc1 | 0 | 0 | 105 | 91 | 82 | 0 | 80
Cc1nn(-c2ccccc2)c2c1C(c1ccc([N+](=O)[O-])cc1)N1C(=N2)C(=O)Nc2ccccc21 (stereo not drawn) | 0 | 0 | 0 | 0 | 52.8 | 0 | 50.4
CCCC(=O)NC(c1ccc(N(C)C)cc1)c1ccc2cccnc2c1O (stereo not drawn) | 0 | 0 | 73 | 0 | 57 | 0 | 68
O=C(O)c1cccc(COc2ccc3c(c2)CCC3)c1 | 0 | 0 | 96 | 88 | 85 | 0 | 73
COc1ccc(NC(=O)c2cc3c(Cl)nc4ccccc4c3s2)cc1OC | 0 | 0 | 0 | 0 | 0 | 0 | -
SMILES | B2AR ag | KKLEB tox | TRPM1 prom inh | HIF-2a block | Peg3 prom inh-1 | CF NFkB block | Peg3 prom inh-2
Cc1ccnc(NC(c2ccccc2)c2ccc3cccnc3c2O)c1 (stereo not drawn) | 0 | 0 | 0 | 0 | 0 | 0 | -
COc1ccc2c(c1OC)C(=O)OC2Nc1nc(-c2ccc([N+](=O)[O-])cc2)cs1 (stereo not drawn) | 0 | 0 | 0 | 0 | 0 | 0 | -
Cc1cc2nc(-c3ccc(F)cc3)c(CC3CCCCC3)n2c(C)c1Br | - | - | - | 0 | - | - | -
COc1ccc(-c2cc(C(=O)Nc3ccccc3N3CCOCC3)c3ccccc3n2)cc1OC | 0 | 0 | 0 | 0 | 58 | 0 | 62
CCc1ccc(N(CC(=O)N2CCCC2)S(C)(=O)=O)cc1 | - | 0 | - | 0 | 0 | 0 | -
COc1ccc(-n2ncc(C(C)NS(=O)(=O)c3cc(C)sc3C)c2C)cc1 (stereo not drawn) | - | 0 | - | 0 | 0 | 0 | -
CCOC(=O)CSC1=NC(=O)/C(=C\c2ccc(Cl)cc2)S1 | 0 | 0 | 66 | 0 | 88 | 0 | 0
COCCN(Cc1ccccc1)C(=O)Cc1ccc(OC)c(S(=O)(=O)N2CCOCC2)c1 | 0 | 0 | 0 | 0 | 0 | 0 | -
C=CCn1c(SC(C)C(N)=O)nc2sc(CC)cc2c1=O (stereo not drawn) | 0 | 0 | 0 | 0 | 0 | 0 | -
OCC1(CCOc2ccccc2)CCN(CCCn2cccn2)CC1 | 0 | 0 | 0 | 0 | 0 | 0 | -
Cc1c(CCOC(=O)C23CC4CC(CC(C)(C4)C2)C3)sc[n+]1CC(=O)c1ccccc1 | 0 | 0 | 0 | 0 | 54 | 0 | 91
Cc1c(C(=O)Nc2ccc(S(=O)(=O)N(C)C3CCN(C)CC3)cc2)oc2c(Cl)cccc12 | 0 | 0 | 79.3 | 0 | 99.3 | 0 | 98.7
O=C(NC(Cc1cn(Cc2ccccc2)cn1)C(=O)O)OCC1c2ccccc2-c2ccccc21 (stereo not drawn) | - | 0 | - | 0 | 0 | 0 | -
CCN1CCc2c(sc(NC(=O)c3ccc(S(=O)(=O)N4CCCCCC4)cc3)c2C(=O)NC)C1 | 0 | 0 | 67 | 0 | 71 | 0 | 62
COc1ccc(CNC(=O)/C=C/c2ccccc2[N+](=O)[O-])cc1 | 0 | 0 | 0 | 0 | 0 | 0 | -
CCCc1nc(SCC(=O)N2CCCc3ccccc32)c2c(=O)n(C)c(=O)n(C)c2n1 | 0 | 0 | - | 0 | 53.3 | 0 | 46.4
COc1ccc(/C=C2/CCCC(CN(C)C)C2=O)cc1 (stereo not drawn) | 0 | 0 | 68 | 0 | 98 | 0 | 99
O=C(NCC(=O)N1CCC(Cc2ccccc2)CC1)c1ccccc1F | - | 0 | - | 0 | 0 | 0 | -
CCOC(=O)c1c(C)n(-c2ccc(OC)cc2)c2ccc(O)c(CN(C)C)c12 | 0 | 0 | 0 | 0 | 55.0 | 0 | 0
Nc1[nH]c(C(=O)c2ccccc2)c(-c2ccccc2Br)c1C(=O)c1ccccc1 | - | - | - | 0 | - | - | -
O=C(CNc1ccccc1)N/N=C/c1c(O)ccc2ccccc12 | 0 | 0 | 0 | 0 | 64 | 0 | 68
COc1ccc(OC)c(-c2cc(C(=O)N3CCN(c4ncccn4)CC3)c3ccccc3n2)c1 | 0 | 0 | 0 | 0 | 55 | 0 | 52
C#CCN(C[C@H]1[C@H](OC(=O)NC2CCCC2)[C@H](OC(=O)NC2CCCC2)C[C@@H](C(=O)OC)[C@H]1C(=O)OC)S(=O)(=O)c1ccc(C)cc1 | - | 0 | - | 0 | 0 | 0 | -
Cc1cc(C)cc(NC(=O)Cn2c(=O)oc3cc(S(=O)(=O)N4CCC(C)CC4)ccc32)c1 | 0 | 0 | - | 0 | 68 | 0 | 44

Screening results as filed in PubChem.
